Common to all, as to test: PBM; 200 nM protein, PBS
Holding throughout (settings): dsDNA, one strand shown

Assay [1] addresses HOXA7 (Homo sapiens, UniProt P31268 116-202).
Assay [2] concerns the target HOXA7 (Homo sapiens, UniProt P31268 116-202, W177C).
Assay [3] concerns the target HOXC10 (Homo sapiens, UniProt Q9NYD6 254-340).

HOXA7 (Homo sapiens, UniProt P31268 116-202, W177C), sequence (P31268 116-202 W177C): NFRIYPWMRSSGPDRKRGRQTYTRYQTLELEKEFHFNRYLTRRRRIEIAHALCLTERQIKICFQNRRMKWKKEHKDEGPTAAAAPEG
HOXC10, sequence (Q9NYD6 254-340): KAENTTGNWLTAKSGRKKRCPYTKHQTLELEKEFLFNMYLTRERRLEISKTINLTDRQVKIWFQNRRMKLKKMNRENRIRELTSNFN
HOXA7 (Homo sapiens, UniProt P31268 116-202), sequence (P31268 116-202): as the sequence (P31268 116-202 W177C) above, with C62W counted along it

Turning to CATTATGC, the binding signal in assay [1] was 10.3 upbm affinity estimate (log intensity, higher = more binding, comparable within an allelic series); in assay [2], 8.86 upbm affinity estimate (log intensity, higher = more binding, comparable within an allelic series).

CGGAAGGC: the binding signal in assay [1] is 8.5 upbm affinity estimate (log intensity, higher = more binding, comparable within an allelic series); in assay [2] it was 8.35 upbm affinity estimate (log intensity, higher = more binding, comparable within an allelic series).

Consider AAAATGAC, for which the binding signal in assay [1] is 10 upbm affinity estimate (log intensity, higher = more binding, comparable within an allelic series); in assay [2] it was 8.89 upbm affinity estimate (log intensity, higher = more binding, comparable within an allelic series).

With AGAGCCTG, the binding signal in assay [1] was 8.58 upbm affinity estimate (log intensity, higher = more binding, comparable within an allelic series); in assay [2], 8.43 upbm affinity estimate (log intensity, higher = more binding, comparable within an allelic series).

For the sequence CAGCGTGG, the binding signal was 8.45 upbm affinity estimate (log intensity, higher = more binding, comparable within an allelic series) in assay [1] and 8.4 upbm affinity estimate (log intensity, higher = more binding, comparable within an allelic series) in assay [2].

Consider GGAACTCA, for which the binding signal in assay [1] was 8.54 upbm affinity estimate (log intensity, higher = more binding, comparable within an allelic series); in assay [2] it was 8.56 upbm affinity estimate (log intensity, higher = more binding, comparable within an allelic series).

For CAAGCACC, the binding signal in assay [1] is 8.65 upbm affinity estimate (log intensity, higher = more binding, comparable within an allelic series); in assay [2], 8.49 upbm affinity estimate (log intensity, higher = more binding, comparable within an allelic series).

Turning to AGGTCAGA, the binding signal in assay [1] was 8.56 upbm affinity estimate (log intensity, higher = more binding, comparable within an allelic series); in assay [2], 8.58 upbm affinity estimate (log intensity, higher = more binding, comparable within an allelic series).

On to AAGGACTG, for which the binding signal in assay [1] is 8.44 upbm affinity estimate (log intensity, higher = more binding, comparable within an allelic series); in assay [2] it was 8.4 upbm affinity estimate (log intensity, higher = more binding, comparable within an allelic series).

Consider GCGGCTAC, for which the binding signal in assay [1] was 8.37 upbm affinity estimate (log intensity, higher = more binding, comparable within an allelic series); in assay [2] it was 8.37 upbm affinity estimate (log intensity, higher = more binding, comparable within an allelic series).

Consider GCAAGCGA, for which the binding signal in assay [1] is 8.55 upbm affinity estimate (log intensity, higher = more binding, comparable within an allelic series); in assay [2], 8.45 upbm affinity estimate (log intensity, higher = more binding, comparable within an allelic series).

As for CTCAGCTC, the binding signal in assay [1] is 8.44 upbm affinity estimate (log intensity, higher = more binding, comparable within an allelic series); in assay [2] it was 8.39 upbm affinity estimate (log intensity, higher = more binding, comparable within an allelic series).

Regarding AGAATGAT, the binding signal was 9.52 upbm affinity estimate (log intensity, higher = more binding, comparable within an allelic series) in assay [1] and 8.8 upbm affinity estimate (log intensity, higher = more binding, comparable within an allelic series) in assay [2].

For CAGCAACC, the binding signal in assay [1] is 8.52 upbm affinity estimate (log intensity, higher = more binding, comparable within an allelic series); in assay [2], 8.47 upbm affinity estimate (log intensity, higher = more binding, comparable within an allelic series).

Regarding CGCTGTGC, the binding signal in assay [1] is 8.49 upbm affinity estimate (log intensity, higher = more binding, comparable within an allelic series); in assay [2], 8.35 upbm affinity estimate (log intensity, higher = more binding, comparable within an allelic series).

GGGTACCC: the binding signal was 8.53 upbm affinity estimate (log intensity, higher = more binding, comparable within an allelic series) in assay [1] and 8.44 upbm affinity estimate (log intensity, higher = more binding, comparable within an allelic series) in assay [2].

As for AAGACGAG, the binding signal in assay [1] is 8.4 upbm affinity estimate (log intensity, higher = more binding, comparable within an allelic series); in assay [2], 8.43 upbm affinity estimate (log intensity, higher = more binding, comparable within an allelic series).

As to CCCCGTTA, the binding signal in assay [1] was 9.61 upbm affinity estimate (log intensity, higher = more binding, comparable within an allelic series); in assay [2], 8.75 upbm affinity estimate (log intensity, higher = more binding, comparable within an allelic series).

For GATTAAAC, the binding signal in assay [1] was 9.54 upbm affinity estimate (log intensity, higher = more binding, comparable within an allelic series); in assay [2], 8.63 upbm affinity estimate (log intensity, higher = more binding, comparable within an allelic series).

On to AGAGACTG, for which the binding signal is 8.18 upbm affinity estimate (log intensity, higher = more binding, comparable within an allelic series) in assay [1] and 8.35 upbm affinity estimate (log intensity, higher = more binding, comparable within an allelic series) in assay [2].

GAGCCAGC: the binding signal is 8.52 upbm affinity estimate (log intensity, higher = more binding, comparable within an allelic series) in assay [1] and 8.41 upbm affinity estimate (log intensity, higher = more binding, comparable within an allelic series) in assay [2].

Regarding CCGCTTCG, the binding signal in assay [1] is 8.43 upbm affinity estimate (log intensity, higher = more binding, comparable within an allelic series); in assay [2], 8.41 upbm affinity estimate (log intensity, higher = more binding, comparable within an allelic series).

For the sequence AGACGGGA, the binding signal in assay [1] was 8.62 upbm affinity estimate (log intensity, higher = more binding, comparable within an allelic series); in assay [2], 8.51 upbm affinity estimate (log intensity, higher = more binding, comparable within an allelic series).

In the case of CGCTGAAG, the binding signal in assay [1] was 8.52 upbm affinity estimate (log intensity, higher = more binding, comparable within an allelic series); in assay [2], 8.44 upbm affinity estimate (log intensity, higher = more binding, comparable within an allelic series).

With CCTCGAGG, the binding signal was 8.59 upbm affinity estimate (log intensity, higher = more binding, comparable within an allelic series) in assay [1] and 8.59 upbm affinity estimate (log intensity, higher = more binding, comparable within an allelic series) in assay [2].

Consider CCATTACA, for which the binding signal in assay [1] is 10.6 upbm affinity estimate (log intensity, higher = more binding, comparable within an allelic series); in assay [2], 8.97 upbm affinity estimate (log intensity, higher = more binding, comparable within an allelic series).

AAATGGGG: the binding signal in assay [1] is 9.82 upbm affinity estimate (log intensity, higher = more binding, comparable within an allelic series); in assay [2] it was 8.64 upbm affinity estimate (log intensity, higher = more binding, comparable within an allelic series).

With GCAAGCTA, the binding signal in assay [1] was 8.39 upbm affinity estimate (log intensity, higher = more binding, comparable within an allelic series); in assay [2] it was 8.42 upbm affinity estimate (log intensity, higher = more binding, comparable within an allelic series).

Take CCCCCGAC: the binding signal in assay [1] was 8.66 upbm affinity estimate (log intensity, higher = more binding, comparable within an allelic series); in assay [2], 8.36 upbm affinity estimate (log intensity, higher = more binding, comparable within an allelic series).

For the sequence CACCTACG, the binding signal in assay [1] was 8.56 upbm affinity estimate (log intensity, higher = more binding, comparable within an allelic series); in assay [2], 8.57 upbm affinity estimate (log intensity, higher = more binding, comparable within an allelic series).

With AGATAAAC, the binding signal in assay [1] was 9.31 upbm affinity estimate (log intensity, higher = more binding, comparable within an allelic series); in assay [2], 8.79 upbm affinity estimate (log intensity, higher = more binding, comparable within an allelic series).

For GATGTTAA, the binding signal in assay [3] is 10.8 upbm affinity estimate (log intensity, higher = more binding, comparable within an allelic series).

As to ATTGATTG, the binding signal in assay [1] is 10.1 upbm affinity estimate (log intensity, higher = more binding, comparable within an allelic series); in assay [2], 8.75 upbm affinity estimate (log intensity, higher = more binding, comparable within an allelic series).

For the sequence CAAATAAA, in assay [3], the binding signal is 11.4 upbm affinity estimate (log intensity, higher = more binding, comparable within an allelic series).

Regarding CTGGATGC, the binding signal was 8.4 upbm affinity estimate (log intensity, higher = more binding, comparable within an allelic series) in assay [1] and 8.44 upbm affinity estimate (log intensity, higher = more binding, comparable within an allelic series) in assay [2].

Regarding TGTTACAA, the binding signal in assay [3] was 10.6 upbm affinity estimate (log intensity, higher = more binding, comparable within an allelic series).

Consider GGTTATAC, for which the binding signal in assay [3] was 10.8 upbm affinity estimate (log intensity, higher = more binding, comparable within an allelic series).

Turning to ATGCCATA, the binding signal in assay [3] was 11 upbm affinity estimate (log intensity, higher = more binding, comparable within an allelic series).

For AATACTAG, the binding signal in assay [3] was 10.7 upbm affinity estimate (log intensity, higher = more binding, comparable within an allelic series).

Take ACCGCTCC: the binding signal in assay [1] was 8.61 upbm affinity estimate (log intensity, higher = more binding, comparable within an allelic series); in assay [2], 8.49 upbm affinity estimate (log intensity, higher = more binding, comparable within an allelic series).

On to TGAGAGCA, for which the binding signal in assay [1] was 8.62 upbm affinity estimate (log intensity, higher = more binding, comparable within an allelic series); in assay [2], 8.54 upbm affinity estimate (log intensity, higher = more binding, comparable within an allelic series).

In the case of AGCATGCT, the binding signal in assay [1] was 8.54 upbm affinity estimate (log intensity, higher = more binding, comparable within an allelic series); in assay [2], 8.54 upbm affinity estimate (log intensity, higher = more binding, comparable within an allelic series).

Consider CCATTTAA, for which the binding signal was 10.5 upbm affinity estimate (log intensity, higher = more binding, comparable within an allelic series) in assay [1] and 8.76 upbm affinity estimate (log intensity, higher = more binding, comparable within an allelic series) in assay [2].

Consider CCATGCTC, for which the binding signal in assay [1] is 8.55 upbm affinity estimate (log intensity, higher = more binding, comparable within an allelic series); in assay [2] it was 8.51 upbm affinity estimate (log intensity, higher = more binding, comparable within an allelic series).

For CGTGATAA, the binding signal in assay [3] was 10.9 upbm affinity estimate (log intensity, higher = more binding, comparable within an allelic series).

In the case of CCTTATAA, the binding signal in assay [1] was 9.62 upbm affinity estimate (log intensity, higher = more binding, comparable within an allelic series); in assay [2] it was 8.88 upbm affinity estimate (log intensity, higher = more binding, comparable within an allelic series).

Take ATTCGTAA: in assay [3], the binding signal is 10.8 upbm affinity estimate (log intensity, higher = more binding, comparable within an allelic series).

For the sequence GCACGTTA, the binding signal in assay [3] was 10.7 upbm affinity estimate (log intensity, higher = more binding, comparable within an allelic series).

For ACCTGCAC, the binding signal in assay [1] was 8.57 upbm affinity estimate (log intensity, higher = more binding, comparable within an allelic series); in assay [2] it was 8.45 upbm affinity estimate (log intensity, higher = more binding, comparable within an allelic series).

Turning to AGGAGCCT, the binding signal is 8.33 upbm affinity estimate (log intensity, higher = more binding, comparable within an allelic series) in assay [1] and 8.35 upbm affinity estimate (log intensity, higher = more binding, comparable within an allelic series) in assay [2].

As for CACCGCTA, the binding signal is 8.52 upbm affinity estimate (log intensity, higher = more binding, comparable within an allelic series) in assay [1] and 8.43 upbm affinity estimate (log intensity, higher = more binding, comparable within an allelic series) in assay [2].

Values taken from PMC11006913.
